Compound activity (PubChem BioAssay)
Vif-A3F inh – qHTS for Inhibitors of Vif-A3F Interactions: qHTS; HeLa A3F-eYFP + Vif (tagged APOBEC3F with the HIV-1 protein that degrades it), YFP fluorescence increase; Potency, µM (highest dose often 46.1 µM), for the others: at the top dose activity, negative = active; actives 0.2% (n = 390,000); further: potency means the concentration at half of the fitted maximal effect; % of control where 0% means no effect; nearly all actives have a fitted effect of over 65% in size
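Fluorescence increase (Ex 488/Em 500-530) after overnight compound treatment at 37 deg C flags inhibition of Vif-driven A3F-eYFP loss in stable HeLa A3F-eYFP/Vif cells seeded overnight beforehand.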
IDH1 R132H inh – qHTS for Inhibitors of mutant isocitrate dehydrogenase 1 (IDH1): qHTS | IDH1-R132H enzyme, NADPH consumption, diaphorase/resazurin fluorescence | Isocitrate dehydrogenase [NADP] cytoplasmic (Homo sapiens), O75874 | actives 0.093% (n = 390,000) | AID 602179, 2012 | Potency, µM (series often up to 76.6 µM), for inactives: top-dose activity change, negative = inhibition, hits mostly inhibitors; further: potency means the concentration at half of the fitted maximal effect; on the % scale 0 is the no-effect control and ±100 the full control effect; nearly all actives have a fitted effect of over 65% in size
Target sequence (O75874 whole entry R132H, stated change not applied): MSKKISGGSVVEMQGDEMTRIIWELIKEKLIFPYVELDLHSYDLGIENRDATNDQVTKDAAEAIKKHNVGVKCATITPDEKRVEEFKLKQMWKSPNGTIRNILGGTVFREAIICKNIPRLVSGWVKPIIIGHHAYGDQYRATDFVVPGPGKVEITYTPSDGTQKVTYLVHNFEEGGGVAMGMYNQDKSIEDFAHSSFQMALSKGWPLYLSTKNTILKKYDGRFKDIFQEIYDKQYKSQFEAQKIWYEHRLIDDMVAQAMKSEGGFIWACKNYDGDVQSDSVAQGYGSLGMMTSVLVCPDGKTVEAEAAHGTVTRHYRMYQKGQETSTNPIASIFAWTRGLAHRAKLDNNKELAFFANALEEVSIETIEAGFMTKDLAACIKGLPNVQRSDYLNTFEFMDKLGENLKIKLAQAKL
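IDH1-R132H (0.5 ug/mL) preincubated 30 min with compound, then NADPH (0.016 mM) and alpha-KG (2 mM) added; 80 min at RT, pH 7.5. Remaining NADPH coupled via diaphorase/resazurin to fluorescence (540/590 nm); concentration-response curves normalized to no-enzyme control.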
Tb PGK inh – qHTS Assay to Find Inhibitors of Phosphoglycerate Kinase; PGK/GAPDH coupled, Kinase-Glo luminescence, 60 min; actives 0.043% (n = 380,000); Potency, µM (doses to about 57.5 µM), for inactives: top-dose activity change, negative = inhibition, most hits filed as inhibitors; further: potency means the concentration at half of the fitted maximal effect; on the % scale 0 is the no-effect control and ±100 the full control effect; nearly all actives have a fitted effect of over 60% in size
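Recombinant glycosomal PGK reaction used 1,3-bisphosphoglycerate generated in-well by GAPDH (100nM final) in 100mM TEA pH 7.6, 5mM MgCl2, 0.01% Tween-20. After 60 minutes at room temperature, ATP was read by Kinase-Glo Plus luminescence end-point.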
Vif-APOBEC3G blk – qHTS for Inhibitors of Vif-A3G Interactions: qHTS; DNA dC->dU-editing enzyme APOBEC-3G (Homo sapiens), Q9HC16; HeLa A3G-eYFP + Vif (tagged APOBEC3G with the HIV-1 protein that degrades it), YFP fluorescence, overnight; Potency, µM (top dose mostly 46.1 µM), for inactives: top-dose activity, negative = active, usual class: inhibitors; actives 0.076% (n = 410,000); AID 602310, 2012; further: potency means the concentration at half of the fitted maximal effect; on the % scale 0 is the no-effect control and ±100 the full control effect; nearly all actives have a fitted effect of over 60% in size
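HeLa cells stably expressing Vif and C-terminally eYFP-tagged A3G, seeded overnight at 37 deg C, then exposed to compound by pintool overnight at 37 deg C. Rise in yellow fluorescence (Ex 488/Em 500-530, Acumen) marks blocked Vif-driven A3G degradation.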
Pin1 inh – qHTS Assay to Find Inhibitors of Pin1; Peptidyl-prolyl cis-trans isomerase NIMA-interacting 1 (Homo sapiens), Q13526; actives 0.009% (n = 390,000); Potency, µM (doses to about 115 µM), without a hit: at the top dose activity, negative = inhibition, usual class: inhibitors; Pin1 FP peptide displacement, HiFluor488, 10 min; active means well fitted inhibition curve with a large enough effect in the polarisation, with a control signal flat, not every such curve was filed as active; inconclusive means small, poorly fitted or top-dose-only effect, or effect the other way, or a change in a side signal; inactive means no such curve, though single readings can be large or run the other way; the % refers to the polarisation; further: potency means the concentration at half of the fitted maximal effect; on the % scale 0 is the no-effect control and ±100 the full control effect
Target sequence (Q13526 whole entry, looked up): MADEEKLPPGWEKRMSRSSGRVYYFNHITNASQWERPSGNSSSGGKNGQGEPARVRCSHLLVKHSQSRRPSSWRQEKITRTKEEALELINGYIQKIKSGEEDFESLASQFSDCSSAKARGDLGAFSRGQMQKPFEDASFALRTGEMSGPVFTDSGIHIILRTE
LDHA inh – qHTS assay for inhibitors of human lactate dehydrogenase. L-lactate dehydrogenase A chain (Homo sapiens), P00338. actives 0.15% (n = 480,000). activity change, % (values are at about 110 or 230 µM). purified LDHA, NADH/diaphorase-resazurin fluorescence; hits give low values; in the data active means activity change below about -30%; inconclusive means mostly about -25% to -30%;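 further: plate controls were DMSO wells for no effect and wells without enzyme for full effect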
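Enzyme activity of human lactate dehydrogenase 5 (2 nM; 0.06 mM NADH, 0.2 mM pyruvate, 5 min, RT) is measured via a resazurin/diaphorase fluorescence readout of residual NADH.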
An asterisk follows results filed as active; i = inactive; ? = inconclusive; / = not tested or not shown; ! = not confirmed by another sample. Most compounds without a hit are left out; they make up all but 0.49% or so of the library. Unless noted, the call rests on the fitted dose curve; in most records, active means well fitted curve in the direction sought with a large enough effect; inconclusive means small, poorly fitted or top-dose-only effect, or another doubt; inactive means no such curve, though single readings can be large; an effect the other way counts as inactive or inconclusive.

SMILES | Vif-A3F inh | IDH1 R132H inh | Tb PGK inh | Vif-APOBEC3G blk | Pin1 inh | LDHA inh
O=S(=O)(Nc1nc2ccccc2nc1N1CCN(c2ccccn2)CC1)c1ccc(Cl)cc1 | 7.9µM* | 8% | -13% | ? | ? | -2
Cc1[nH]c2ccccc2c1C(=O)C(=O)Nc1ccccc1C(C)C | / | / | / | / | / | -8
O=C(NN1CCOCC1)c1ccn(COc2ccc(Br)cc2)n1 | / | / | / | / | / | -33*
O=C(c1cccc(C(=O)N2CCN(Cc3ccccc3)CC2)c1)N1CCN(Cc2ccccc2)CC1 | 0% | 0% | 7% | -3% | 2% | -3
CC(=O)Nc1sc(C)c(C)c1C(=O)OCC(=O)Nc1ccccc1 | 11µM* | 0% | i | ? | -2% | -2
CC(C)c1ccc(N2C(=O)/C(=C/N(C)C)SC2=S)cc1 | -5% | 13µM* | -17% | 1% | ? | -18
N#Cc1c(C(F)(F)F)cc(-c2cccs2)nc1SCC(=O)Nc1ccc(Cl)cc1 | ? | -18% | i | 10µM* | ? | -9
C=CCNC(=S)N/N=C(\C)c1ccc(OC)cc1 | 10µM* | -7% | -7% | 1% | -5% | -3
CCOC(=O)/C=c1\s/c(=C\c2c(OC)ccc3ccccc23)c(=O)n1CC(=O)NCC1CCCO1 (configuration not stated) | 25µM* | 1% | 0% | 10µM* | ? | 5
CCN1CCCC1CNC(=O)C1CCN(c2nc(Cl)nc3nc[nH]c23)CC1 (configuration not stated) | / | / | / | / | / | 13
CN(C)c1ccc(-c2csc(N3CCC(C(N)=O)CC3)n2)cc1 | / | / | / | / | 15% | 8
NCc1ccc2[nH]ccc2c1 | / | / | / | / | / | -11
COc1ccc2[nH]cc(C=O)c2c1 | 2% | 4% | 6% | 1% | -2% | -8
O=[N+]([O-])c1ccc(N/N=C/c2c[nH]c3ccccc23)c(S(=O)(=O)Nc2ccc(Cl)cc2)c1 | 25µM* | -6% | -9% | ? | ? | 8
COc1ccccc1CN1CCN(C(=O)c2ccncc2)CC1 | -5% | 12% | 7% | 1% | -3% | -30*
CCc1ccccc1N(C(C)=O)c1nc(COc2ccccc2C(N)=O)cs1 | / | / | / | / | / | -30*
C/C(=N/NC(=S)NC1CCCCC1)c1ccc(C(C)(C)C)cc1 | / | / | / | / | / | 17
Cn1nc(C(=O)OCC(=O)N2CCc3ccccc32)c2ccccc2c1=O | 0% | 8% | -8% | 2% | 1% | 4
CCOC(=O)C1=C(Cc2ccc(OC)cc2)C(=O)c2ccccc2C1=O | ? | 21% | -6% | ? | ? | 49
COc1cccc(Cn2c3ccc(NC(=O)CCc4ccc(F)cc4)cc3c(=O)n2C)c1 | / | / | / | 4µM* | / | 0
CN(CC(=O)Nc1ccccc1C(F)(F)F)C(=O)CSc1nccn1-c1cccc(F)c1 | / | / | / | / | / | -6
CN(C)CCN(C(=O)/C=C/c1cccs1)c1nc2c(F)cc(F)cc2s1 | 11µM* | -1% | -7% | -18% | 44% | -3
C=CCN1C(=O)/C(=C/c2ccc(O)c(OC)c2)S/C1=N/c1nccs1 | 32µM* | ? | -4% | ? | ? | -2
Cn1nc(-c2ccc(N3CCOCC3)c(NC(=O)COc3ccccc3)c2)c2ccccc2c1=O | / | / | / | / | / | -3
CC(=O)Nc1sc(/C(C#N)=C\c2cccc(Cl)c2)nc1-c1ccc(C)cc1 | 10µM* | -2% | i | 4µM* | ? | 2
Cc1c(-c2nsc(NC(=O)c3cccc(Cl)c3)n2)nnn1-c1cc(F)ccc1F | / | / | / | / | / | 0
COc1ccc2[nH]c(C(=O)N/N=C/c3ccc(OC)c(O)c3)cc2c1 | 1% | -6% | -10% | 2.5µM* | 1% | -5
